{
  "source": "the supplement of paper PMC8253809",
  "data": [
    {"system": "HGGX6 (H3.3 G34R paediatric high-grade glioma line)", "experiment": "growth inhibition (% activity, log2 RLU normalised to DMSO / staurosporine); higher = more growth inhibition", "conditions": "33 µM", "procedure,_shortened": "(§1)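 Approved drugs were tested in triplicate at a single final concentration of about 33 μM for 7 days at 37 °C, 5% CO2, on pHGG cell lines and H9-derived neural stem cells. Readout was CellTiter-Glo luminescence, log2-transformed and scaled per plate to % activity between solvent and positive control wells. The median over replicates gives the growth-inhibition value.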", "units": {"growth inhibition": "%"}, "values": [
      {"smiles": "O=c1c(-c2ccc(O)cc2)coc2cc(O)ccc12", "growth inhibition": -0.307},
      {"smiles": "Oc1ncnc2[nH]ncc12", "growth inhibition": -3.6},
      {"smiles": "Oc1ccc(/C=C/c2cc(O)cc(O)c2)cc1", "growth inhibition": 2.36},
      {"smiles": "CCCCCCCCCCCCCCCC[N+](C)(C)C", "growth inhibition": 23.6},
      {"smiles": "COc1cc(C(=O)NC2CCCNC2)cc(OC)c1OC", "note": "(stereo not given)", "growth inhibition": -3.35},
      {"smiles": "O=C(O[C@H]1CN2CCC1CC2)N1CCc2ccccc2[C@@H]1c1ccccc1", "growth inhibition": 0.102},
      {"smiles": "Cc1nc2n(c(=O)c1CCN1CCC(c3noc4cc(F)ccc34)CC1)CCCC2O", "note": "(stereo not given)", "growth inhibition": -1.12},
      {"smiles": "COc1cc2c(cc1Cc1cccc(Cl)c1F)c(=O)c(C(=O)O)cn2[C@H](CO)C(C)C", "growth inhibition": 0.0329},
      {"smiles": "CC1=C(C(=O)O)N2C(=O)[C@@H](NC(=O)[C@H](N)c3ccccc3)[C@H]2SC1", "growth inhibition": 0.198},
      {"smiles": "COc1ccc(-c2ccc3cc(C(=O)O)ccc3c2)cc1C12CC3CC(CC(C3)C1)C2", "growth inhibition": 2.51},
      {"smiles": "COCCCOc1cc(C[C@@H](C[C@H](N)[C@@H](O)C[C@H](C(=O)NCC(C)(C)C(N)=O)C(C)C)C(C)C)ccc1OC", "growth inhibition": 1.44},
      {"smiles": "C=C1CCC(O)CC1=CC=C1CCCC2(C)C1CCC2C(C)CCCC(C)(C)O", "note": "(stereo not given)", "growth inhibition": 0.603},
      {"smiles": "COc1cc2c(cc1O)CC[C@@H]1[C@@H]2CC[C@]2(C)[C@@H](O)CC[C@@H]12", "growth inhibition": 11.7},
      {"smiles": "[O-]n1ccccc1=S.[O-]n1ccccc1=S.[Zn+2]", "growth inhibition": 59.7},
      {"smiles": "Nc1ccc(S(=O)(=O)Nc2nccs2)cc1", "growth inhibition": -3.04},
      {"smiles": "CCC1=C(C)CN(C(=O)NCCc2ccc(S(=O)(=O)NC(=O)N[C@H]3CC[C@H](C)CC3)cc2)C1=O", "growth inhibition": 0.0487},
      {"smiles": "CS(=O)(=O)c1ccc([C@@H](O)[C@@H](CF)NC(=O)C(Cl)Cl)cc1", "growth inhibition": 5.33},
      {"smiles": "COC(=O)C1=C(C)NC(C)=C(C(=O)OC)C1c1ccccc1[N+](=O)[O-]", "growth inhibition": -0.288},
      {"smiles": "CC(C)Cn1cnc2c(N)nc3ccccc3c21", "growth inhibition": 2.84},
      {"smiles": "CCOc1ccc2ccccc2c1C(=O)N[C@@H]1C(=O)N2[C@@H]1SC(C)(C)[C@@H]2C(=O)O", "growth inhibition": -5.66},
      {"smiles": "Cc1onc(-c2ccccc2Cl)c1C(=O)N[C@@H]1C(=O)N2[C@@H]1SC(C)(C)[C@@H]2C(=O)O", "growth inhibition": 1.07},
      {"smiles": "O=C[C@H](O)[C@@H](O)[C@H](O)CO", "growth inhibition": 1.49},
      {"smiles": "CO/N=C(\\C(=O)N[C@@H]1C(=O)N2C(C(=O)O)=C(Cn3ccc(=N)n3CCO)CS[C@H]12)c1csc(N)n1", "growth inhibition": 0.395},
      {"smiles": "CC(=O)Oc1cc2c(s1)CCN(C(C(=O)C1CC1)c1ccccc1F)C2", "note": "(stereo not given)", "growth inhibition": -2.02},
      {"smiles": "CC(C)n1c(/C=C/[C@@H](O)C[C@@H](O)CC(=O)O)c(-c2ccc(F)cc2)c2ccccc21", "growth inhibition": 10.2},
      {"smiles": "C[C@@H]1CC(=O)NN=C1c1ccc(NN=C(C#N)C#N)cc1", "growth inhibition": 2.45},
      {"smiles": "CCCCC1=NC2(CCCC2)C(=O)N1Cc1ccc(-c2ccccc2-c2nnn[nH]2)cc1", "growth inhibition": 3.43},
      {"smiles": "C[C@@H](O[C@H]1OCCN(Cc2n[nH]c(=O)[nH]2)[C@H]1c1ccc(F)cc1)c1cc(C(F)(F)F)cc(C(F)(F)F)c1", "growth inhibition": 7.33},
      {"smiles": "COC(=O)C1=C(C)NC(C)=C(C(=O)OCC(C)C)C1c1ccccc1[N+](=O)[O-]", "note": "(stereo not given)", "growth inhibition": 3.46},
      {"smiles": "CC#CCn1c(N2CCC[C@@H](N)C2)nc2c1c(=O)n(Cc1nc(C)c3ccccc3n1)c(=O)n2C", "growth inhibition": -0.836},
      {"smiles": "CC(C)(O/N=C(\\C(=O)N[C@@H]1C(=O)N2C(C(=O)[O-])=C(C[n+]3ccccc3)CS[C@H]12)c1csc(N)n1)C(=O)O", "growth inhibition": -0.0518},
      {"smiles": "CCC(=O)O[C@@H](O[P@](=O)(CCCCc1ccccc1)CC(=O)N1C[C@H](C2CCCCC2)C[C@H]1C(=O)O)C(C)C", "growth inhibition": 2.08},
      {"smiles": "O=C(O)c1cn(C2CC2)c2cc(N3CCNCC3)c(F)cc2c1=O", "growth inhibition": -1.82},
      {"smiles": "N[C@H](C(=O)O)[C@H](O)c1ccc(O)c(O)c1", "growth inhibition": -1.74},
      {"smiles": "COCCCC/C(=N\\OCCN)c1ccc(C(F)(F)F)cc1", "growth inhibition": -0.782},
      {"smiles": "O=C1c2cccc3c2[C@H](CCC3)CN1[C@@H]1CN2CCC1CC2", "growth inhibition": 1.03},
      {"smiles": "CC(C)(C)C(=O)OCOP(=O)(COCCn1cnc2c(N)ncnc21)OCOC(=O)C(C)(C)C", "growth inhibition": 7.96},
      {"smiles": "CCOC(=O)C1=C(C)NC(C)=C(C(=O)OCC)C1c1ccccc1/C=C/C(=O)OC(C)(C)C", "growth inhibition": 2.24},
      {"smiles": "Cc1ncc(C[n+]2csc(CCO)c2C)c(N)n1", "growth inhibition": 1.62},
      {"smiles": "CN1c2cc(O)c(N=NC(N)=O)cc2CC1S(=O)(=O)O", "note": "(stereo not given)", "growth inhibition": 0.668}
    ]},
    {"system": "HNSC", "experiment": "growth inhibition (% activity, log2 RLU normalised to DMSO / staurosporine); higher = more growth inhibition", "conditions": "33 µM", "procedure,_shortened": "as §1", "units": {"growth inhibition": "%"}, "values": [
      {"smiles": "O=c1c(-c2ccc(O)cc2)coc2cc(O)ccc12", "growth inhibition": -2.12},
      {"smiles": "Oc1ncnc2[nH]ncc12", "growth inhibition": -5.63},
      {"smiles": "Oc1ccc(/C=C/c2cc(O)cc(O)c2)cc1", "growth inhibition": 3.97},
      {"smiles": "CCCCCCCCCCCCCCCC[N+](C)(C)C", "growth inhibition": 59.5},
      {"smiles": "COc1cc(C(=O)NC2CCCNC2)cc(OC)c1OC", "note": "(stereo not given)", "growth inhibition": 6.28},
      {"smiles": "O=C(O[C@H]1CN2CCC1CC2)N1CCc2ccccc2[C@@H]1c1ccccc1", "growth inhibition": -0.949},
      {"smiles": "Cc1nc2n(c(=O)c1CCN1CCC(c3noc4cc(F)ccc34)CC1)CCCC2O", "note": "(stereo not given)", "growth inhibition": 23.4},
      {"smiles": "COc1cc2c(cc1Cc1cccc(Cl)c1F)c(=O)c(C(=O)O)cn2[C@H](CO)C(C)C", "growth inhibition": 19.8},
      {"smiles": "CC1=C(C(=O)O)N2C(=O)[C@@H](NC(=O)[C@H](N)c3ccccc3)[C@H]2SC1", "growth inhibition": -2.54},
      {"smiles": "COc1ccc(-c2ccc3cc(C(=O)O)ccc3c2)cc1C12CC3CC(CC(C3)C1)C2", "growth inhibition": 1.43},
      {"smiles": "COCCCOc1cc(C[C@@H](C[C@H](N)[C@@H](O)C[C@H](C(=O)NCC(C)(C)C(N)=O)C(C)C)C(C)C)ccc1OC", "growth inhibition": 2.36},
      {"smiles": "C=C1CCC(O)CC1=CC=C1CCCC2(C)C1CCC2C(C)CCCC(C)(C)O", "note": "(stereo not given)", "growth inhibition": -1.74},
      {"smiles": "COc1cc2c(cc1O)CC[C@@H]1[C@@H]2CC[C@]2(C)[C@@H](O)CC[C@@H]12", "growth inhibition": 53.5},
      {"smiles": "[O-]n1ccccc1=S.[O-]n1ccccc1=S.[Zn+2]", "growth inhibition": 58.4},
      {"smiles": "Nc1ccc(S(=O)(=O)Nc2nccs2)cc1", "growth inhibition": 5.4},
      {"smiles": "CCC1=C(C)CN(C(=O)NCCc2ccc(S(=O)(=O)NC(=O)N[C@H]3CC[C@H](C)CC3)cc2)C1=O", "growth inhibition": 4.42},
      {"smiles": "CS(=O)(=O)c1ccc([C@@H](O)[C@@H](CF)NC(=O)C(Cl)Cl)cc1", "growth inhibition": 15.9},
      {"smiles": "COC(=O)C1=C(C)NC(C)=C(C(=O)OC)C1c1ccccc1[N+](=O)[O-]", "growth inhibition": 8.49},
      {"smiles": "CC(C)Cn1cnc2c(N)nc3ccccc3c21", "growth inhibition": 0.687},
      {"smiles": "CCOc1ccc2ccccc2c1C(=O)N[C@@H]1C(=O)N2[C@@H]1SC(C)(C)[C@@H]2C(=O)O", "growth inhibition": 31.9},
      {"smiles": "Cc1onc(-c2ccccc2Cl)c1C(=O)N[C@@H]1C(=O)N2[C@@H]1SC(C)(C)[C@@H]2C(=O)O", "growth inhibition": -1.87},
      {"smiles": "O=C[C@H](O)[C@@H](O)[C@H](O)CO", "growth inhibition": 0.405},
      {"smiles": "CO/N=C(\\C(=O)N[C@@H]1C(=O)N2C(C(=O)O)=C(Cn3ccc(=N)n3CCO)CS[C@H]12)c1csc(N)n1", "growth inhibition": -1.19},
      {"smiles": "CC(=O)Oc1cc2c(s1)CCN(C(C(=O)C1CC1)c1ccccc1F)C2", "note": "(stereo not given)", "growth inhibition": 0.528},
      {"smiles": "CC(C)n1c(/C=C/[C@@H](O)C[C@@H](O)CC(=O)O)c(-c2ccc(F)cc2)c2ccccc21", "growth inhibition": 26.9},
      {"smiles": "C[C@@H]1CC(=O)NN=C1c1ccc(NN=C(C#N)C#N)cc1", "growth inhibition": 5.57},
      {"smiles": "CCCCC1=NC2(CCCC2)C(=O)N1Cc1ccc(-c2ccccc2-c2nnn[nH]2)cc1", "growth inhibition": 2.66},
      {"smiles": "C[C@@H](O[C@H]1OCCN(Cc2n[nH]c(=O)[nH]2)[C@H]1c1ccc(F)cc1)c1cc(C(F)(F)F)cc(C(F)(F)F)c1", "growth inhibition": 8.95},
      {"smiles": "COC(=O)C1=C(C)NC(C)=C(C(=O)OCC(C)C)C1c1ccccc1[N+](=O)[O-]", "note": "(stereo not given)", "growth inhibition": 5.72},
      {"smiles": "CC#CCn1c(N2CCC[C@@H](N)C2)nc2c1c(=O)n(Cc1nc(C)c3ccccc3n1)c(=O)n2C", "growth inhibition": -2.39},
      {"smiles": "CC(C)(O/N=C(\\C(=O)N[C@@H]1C(=O)N2C(C(=O)[O-])=C(C[n+]3ccccc3)CS[C@H]12)c1csc(N)n1)C(=O)O", "growth inhibition": 1.13},
      {"smiles": "CCC(=O)O[C@@H](O[P@](=O)(CCCCc1ccccc1)CC(=O)N1C[C@H](C2CCCCC2)C[C@H]1C(=O)O)C(C)C", "growth inhibition": 2.72},
      {"smiles": "O=C(O)c1cn(C2CC2)c2cc(N3CCNCC3)c(F)cc2c1=O", "growth inhibition": -1.04},
      {"smiles": "N[C@H](C(=O)O)[C@H](O)c1ccc(O)c(O)c1", "growth inhibition": -3.73},
      {"smiles": "COCCCC/C(=N\\OCCN)c1ccc(C(F)(F)F)cc1", "growth inhibition": -3.83},
      {"smiles": "O=C1c2cccc3c2[C@H](CCC3)CN1[C@@H]1CN2CCC1CC2", "growth inhibition": -3.52},
      {"smiles": "CC(C)(C)C(=O)OCOP(=O)(COCCn1cnc2c(N)ncnc21)OCOC(=O)C(C)(C)C", "growth inhibition": 47.8},
      {"smiles": "CCOC(=O)C1=C(C)NC(C)=C(C(=O)OCC)C1c1ccccc1/C=C/C(=O)OC(C)(C)C", "growth inhibition": 46.6},
      {"smiles": "Cc1ncc(C[n+]2csc(CCO)c2C)c(N)n1", "growth inhibition": -1.01},
      {"smiles": "CN1c2cc(O)c(N=NC(N)=O)cc2CC1S(=O)(=O)O", "note": "(stereo not given)", "growth inhibition": -5.18}
    ]}
  ]
}
